The list is not random: actives were taken first. Their share in the collection is about 2.7%.
TMEM16A inh = mouse TMEM16A channel inhibition, primary screen; 310,000 compounds, 1.2% hits; AID 588511; Q8BHY3; HEK293 TMEM16A/YFP iodide influx fluorescence, ionomycin; normalized B-score (activity score, 25-100; higher = stronger inhibition) at 10 µM;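 active = ratio plate-corrected score three or more library SD toward inhibition, starting fluorescence score within five deviations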;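 note: score derived from kinetic fluorescence span divided by baseline fluorescence per well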
PP5 primary = blocks human protein phosphatase 5 activity | P53041 | purified PP5c, OMFP substrate fluorescence | inhibition, % at 6.7 µM | 320,000 compounds, 0.18% hits | AID 1987;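 active = inhibition above the campaign's mean inhibition across all tested compounds plus 3 SD, cut at about 9.5% in these data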;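 note: 0% = DMSO only and 100% = 100 µM cantharidin control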
Target sequence (P53041 whole entry, looked up): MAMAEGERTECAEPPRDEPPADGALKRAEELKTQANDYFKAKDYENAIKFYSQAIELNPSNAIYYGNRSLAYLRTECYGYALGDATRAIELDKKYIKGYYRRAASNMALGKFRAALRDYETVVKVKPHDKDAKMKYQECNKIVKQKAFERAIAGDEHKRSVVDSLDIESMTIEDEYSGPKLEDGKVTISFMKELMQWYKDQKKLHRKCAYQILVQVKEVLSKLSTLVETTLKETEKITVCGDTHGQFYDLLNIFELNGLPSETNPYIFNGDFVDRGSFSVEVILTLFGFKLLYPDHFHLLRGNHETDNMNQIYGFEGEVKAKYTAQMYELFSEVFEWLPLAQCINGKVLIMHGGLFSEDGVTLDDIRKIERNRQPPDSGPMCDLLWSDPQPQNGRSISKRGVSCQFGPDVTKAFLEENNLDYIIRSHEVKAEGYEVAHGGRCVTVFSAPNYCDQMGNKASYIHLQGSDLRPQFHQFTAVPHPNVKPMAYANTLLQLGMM
PREPL inh = inhibits the human prolyl oligopeptidase-like enzyme; inhibition, % at 5.96 µM; Q4J6C6; AID 2751; recombinant PREPL, fluorescence polarization activity-based probe; 320,000 compounds, 0.68% hits;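 note: 0% = enzyme with DMSO and 100% = wells lacking enzyme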
FID counter = fluorescent intercalator displacement, NS3 helicase counter-screen. DNA fluorescent intercalator displacement, fluorescence. inhibition, % at 7.9 µM. 290,000 compounds, 0.17% hits. AID 1845; in the data active = inhibition above about 37%;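 note: 0% = vehicle and 100% = reference compound; higher means more ethidium bromide displaced from hairpin DNA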
TMEM16A act = mouse TMEM16A channel activation, primary screen. Q8BHY3. HEK293 TMEM16A/YFP-H148Q/I152L, iodide quench fluorescence; stronger effect = lower value. B-score at 10 µM. 340,000 compounds, 0.3% hits;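 active = fluorescence-ratio B-score plate-corrected deviation score at least 3 library SD below zero, with starting fluorescence score within 5 deviations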;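 note: channel opened by trigger with iodide after compound preincubation; score built on the fluorescence ratio of max minus min over baseline; more negative score means more quench and so TMEM16A activation or potentiation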
PP1 counter = blocks human PP1-alpha phosphatase, a PP5 counter-screen. AID 2235. 320,000 compounds, 0.9% hits. P62136. inhibition, % at 6.7 µM. purified PP1alpha, OMFP fluorescence;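 active = inhibition above the mean inhibition of all tested compounds plus 3 SD, computed separately for each screening campaign, cut at about 15% in these data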
PREPL inh cf = human PREPL inhibition, confirmation; recombinant PREPL, fluorescence polarization activity probe; inhibition, % at 5.96 µM; AID 2803; 2,000 compounds, 67% hits; shares compounds with PREPL inh;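 note: 0% = protein with DMSO and 100% = wells lacking protein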
* hit, by the source's call; i = inactive; / = not tested or not shown. Cut-off read from the data, not from the text of the source, unless noted: active = inhibition above about 43%; inactive = the rest.

SMILES	TMEM16A inh	PP5 primary	PREPL inh	FID counter	TMEM16A act	PP1 counter	PREPL inh cf
Cc1ccc(S(=O)(=O)NCC(=O)OCC(=O)N(CCC#N)c2ccccc2)cc1	/	/	46.8*	/	i	/	38.5
O=C(COc1coc(CN2CCc3ccccc32)cc1=O)N1CCCCC1	i	-0.7	44.5*	/	i	2.7	35.0
O=C(c1ccc(CSc2nc3ccncc3[nH]2)cc1)N1CCCCCC1	i	-2.0	7.9	-9.8	i	-3.8	/
OC1CCN(c2c3c(nc4cc(-c5cccc(F)c5)nn24)CCCC3)CC1	i	3.6	44.1*	-9.1	i	6.6	30.5
O=C(CN1C(=O)CCS(=O)(=O)c2ccccc21)Nc1ccccc1F	i	2.1	-1.4	-3.4	i	-1.0	/
Cc1cccc(C2CC(c3ccc(Cl)cc3)Nc3nc(N)nn32)c1 (stereo not drawn)	i	4.0	51.5*	-27.6	i	-4.4	52.4*
CC(=O)N1CCN(S(=O)(=O)c2c(C)n(C)c(=O)n(C)c2=O)CC1	i	1.0	7.0	0.5	i	-1.6	/
O=C(OCC(=O)N1CCN(c2ccc(F)cc2)CC1)c1cnc2ccccc2n1	/	/	49.3*	/	i	/	31.5
CC(C)C(C(=O)O)N1C(=O)/C(=C/c2cccn2C)SC1=S (stereo not drawn)	i	1.3	-4.7	-16.4	i	-6.4	/
Cc1cccn2c(=O)nc(SCC(=O)NCc3ccccc3)nc12	i	-0.8	-5.4	/	i	-3.9	/
CC1(C)CC(=O)C2=C(C1)OC1=C(C(=O)CC(C)(C)C1)C2(C)C	i	0.2	-2.9	-2.0	/	-3.7	/
O=C(CCCn1c(=O)oc2ccccc21)N1CCN(c2ccc(F)cc2)CC1	i	0.6	-94.2	-25.4	i	-2.4	/
Oc1cccc(Nc2nc(O)c(/C=C3\C=Nc4ccccc43)s2)c1	i	-0.2	53.4*	4.2	i	-1.1	52.0*
COc1cc(OC)c(OC)cc1CN1CCN(c2ccccc2OC)CC1	i	0.0	7.9	9.7	i	0.3	/
COc1ccc(NC(=O)C2CCC(C(C)(C)C)CC2)cc1S(=O)(=O)N1CCOCC1 (stereo not drawn)	/	3.9	4.9	/	i	5.8	/
CCN1C(N(C)CCc2c[nH]c3ccccc23)=N[C@@H](c2cccc(C(F)(F)F)c2)C(C(=O)OC)=C1C	/	/	55.8*	/	i	/	41.5
O=C1C=C(c2ccccc2)CC(c2cccs2)C1n1cnc([N+](=O)[O-])c1 (stereo not drawn)	i	-0.6	48.0*	-14.2	i	3.1	44.7*
OC(CNC1CCCC1)COCCOc1ccc(Br)cc1 (stereo not drawn)	i	-1.0	46.3*	8.7	i	-4.7	34.6
O=C(C1CCN(c2ncnc3c2nc2n3CCCCC2)CC1)N1CCN(c2cccc(Cl)c2)CC1	i	5.5	49.3*	-57.7	i	2.6	46.8*
O=C1c2ccccc2-c2onc3ccc(NCc4ccco4)c1c23	i	-6.5	82.2*	-7.5	i	-6.8	105.8*
CC(=O)Nc1ccc(Cl)cc1C1COC(=O)C1=N (stereo not drawn)	i	4.6	6.6	-4.2	i	-3.5	/
COc1ccc(C2CC(c3ccc(F)cc3)Nc3nc(N)nn32)cc1 (stereo not drawn)	i	1.4	37.7	-23.6	i	-4.2	/
Cc1ccc(Cn2ccc(O)c(Cc3ccccc3)c2=O)cc1	i	-0.3	-2.9	-4.1	i	-1.1	/
Cc1ccc(NC(=O)CSc2nnc(COc3ccccc3F)n2N)cc1S(=O)(=O)N1CCOCC1	/	/	/	/	i	/	/
Nc1c(N(CCC2=CCCCC2)C(=O)c2ccccc2F)c(=O)[nH]c(=O)n1Cc1ccccc1	/	-1.2	68.5*	/	i	2.6	15.4
SMILES	TMEM16A inh	PP5 primary	PREPL inh	FID counter	TMEM16A act	PP1 counter	PREPL inh cf
CC(C)(C)C#CCn1c(/C=[N+](\[O-])C2CCCCC2)nc2ccccc21	i	4.1	-3.5	-24.9	i	0.6	/
Fc1ccc2[nH]c3c(N4CCN(c5ccccc5)CC4)ncnc3c2c1	i	3.7	61.9*	-4.0	i	3.1	47.7*
COc1ccc(Cn2ccnc2SCC(=O)NC2CCCC2)cc1	i	1.2	14.7	-24.5	i	-2.0	/
C=CCC[C@@H](Cc1ccc(F)cc1)C(=O)OC[C@@H]1CCCN1C(=O)[C@H](CC=C)CC(=O)N[C@H](CO)Cc1ccccc1	/	/	44.5*	/	i	/	27.2
CN1c2ccsc2/C(=N/Nc2ccccc2)CS1(=O)=O	i	4.0	47.8*	8.4	i	0.7	27.1
O=C(CN1CC[n+]2c(-c3cccs3)csc21)c1ccc(-c2ccccc2)cc1	i	-1.6	46.0*	4.0	i	1.0	41.7
O=C(N/N=C/c1cc(Cl)c(O)c(Cl)c1)c1cc2c(ccc3ccccc32)o1	100*	3.8	59.0*	-35.8	i	11.1	68.5*
N#Cc1ccccc1S(=O)(=O)N1CCN(c2nc(-c3cccnc3)nc3ccccc23)CC1	/	/	/	/	i	/	/
Cc1ccc(-c2[nH]c3ccccc3c2SCCN)cc1	i	0.5	57.0*	3.2	i	3.9	41.1
Cc1c(N(C)S(=O)(=O)c2ccc(Cl)c(C(=O)NCC(C)(C)N3CCOCC3)c2)c(=O)n(-c2ccccc2)n1C	/	/	/	/	i	/	/
O=C1N[C@@H](Cc2ccccc2)COC(=O)[C@@H](Cc2ccc(F)cc2)CC/C=C/C[C@@H]1CC(=O)N(CCO)Cc1ccccc1	/	/	44.0*	/	i	/	43.3*
COc1ccc(N2CCN(c3ncnc4c3[nH]c3ccccc34)CC2)cc1	i	3.1	51.6*	0.9	i	0.4	46.5*
Nc1ccc2c(c1)C(=O)C(=O)c1ccccc1-2	25*	8.1	61.1*	9.7	i	38.6*	52.5*
Cc1ccc(NC(=O)c2ccc(OCC3CCCO3)cc2)cc1 (stereo not drawn)	i	2.0	5.6	-10.9	i	-5.9	/
N#Cc1c(-c2ccc(Cl)cc2)c(-c2ccc(Cl)cc2)nn(CCO)c1=O	/	/	/	/	i	/	/
O=C1N[C@H](Cc2ccccc2)COC(=O)[C@@H](Cc2ccc(F)cc2)CC/C=C/C[C@H]1CC(=O)N(CCO)Cc1ccccc1	/	/	30.4	/	i	/	/
COc1cc2oc3ccccc3c2cc1N(CC(=O)N(C)C)S(=O)(=O)c1ccccc1	i	2.8	3.8	-26.9	i	0.0	/
CCOc1ccc(-n2c(SCC(=O)Nc3ccccc3CC)nc3n[nH]c(C)c3c2=N)cc1	i	0.8	15.9	-39.7	/	0.2	/
CCN1C(=O)C(CC(=O)Nc2ccc(OC)cc2)N(Cc2cccnc2)C1=S (stereo not drawn)	i	0.7	7.4	-9.2	i	1.6	/
Cc1ccc(CSc2ccc3nnc(-c4ccccn4)n3n2)cc1	i	0.4	50.4*	-32.0	i	16.0*	38.5
